PubChem BioAssay (NCI)
This is part of a sample that, as a whole, favours compounds with a hit. Of some 79,000 tested, about 15% had one in any assay. A number with no mark means an inactive call. Activity calls are given as the source filed them. Cut-off read from the data, not from the text of the source: active = growth inhibition above about 70%; inactive = the rest.

Assay: NCI Yeast Anticancer Drug Screen. Data for the sgs1 mgt1 strain (AID 161);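 note: 0% = growth of cultures given vehicle only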
Details: S. cerevisiae sgs1 mgt1 strain, at 50.0 µM, hits give high values
Outline: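 Mutant yeast exposed to compound; growth scored against vehicle-only wells.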

Going from `C=CCCCCCCCCC(=O)OC1CCCCC1` to `O=C(O)CCSCCCCCCCCCCCCSCCC(=O)O`, the growth inhibition rises from 11.1% to 18.4%.

Going from `O=C(O)C(Cc1ccccc1)c1ccccc1` (stereo not given) to `[O-]/[N+](=C\c1ccccc1)[C@H](COCc1ccccc1)c1ccccc1`, the growth inhibition falls from -11.8% to -23.8%.

First: COc1cc(CC2c3cc(OC)c(OC)cc3CC[N+]2(C)C)c(Oc2cc(CC3c4cc(OC)c(OC)cc4CC[N+]3(C)C)ccc2OC)cc1OC (stereo not given)
Second: COC(=O)c1cc(C)ccc1/C=C1\Cc2c(C)cc(C)cc2C1=O
The growth inhibition of the first is higher: -0.85% for the first, -6.85% for the second.

Going from `COC(C)C(NC=O)C(=O)O` (stereo not given) to `CC(C)(C)OC(=O)CC1(C)NC(C(=O)O)C(C)(C)S1` (stereo not given), the growth inhibition falls from 7.45% to -10.9%.

Going from `O=C1c2ccccc2C(=Cc2cccnc2)c2ccccc21` to `O=C1OC([C@H](O)c2cccnc2)c2ccccc21` (stereo not given in full), the growth inhibition falls from 30.1% to -39.4%.

First: CC1(C)OCCS1
Second: CC1(C)CC(O)=CC(=O)N1
The growth inhibition of the first is higher: 6.7% for the first, -3.85% for the second.

First: CC(=O)Oc1nnc(-c2ccccc2)c(-c2ccccc2)n1
Second: CCCCCCCCN(CCCCCCCC)CC(O)c1cc(-c2ccccc2)nc2c(-c3ccccc3)cccc12 (stereo not given)
The growth inhibition of the first is lower: 17.1% for the first, 49.2% for the second.

Compared with `Clc1ccc(C2=NCCO2)cc1`, `CN(C)c1nc2ccccc2[nH]1` is higher in growth inhibition: -5.75% for the first, 11.9% for the second.

First: CCCCCC(=O)N1SC(NC(=O)OC)=Nc2ccccc21
Second: CCCCCCC(=O)c1ccc2ccccc2c1O
The growth inhibition of the first is higher: 64.8% for the first, 0.55% for the second.

First: O=C1CC2(CCC(O)(c3ccc(Cl)cc3)C(C(=O)c3ccc(Cl)cc3)C2)C(=O)c2ccccc2N1 (stereo not given)
Second: O=C(ON=C1c2ccccc2C(Br)C(Br)c2ccccc21)c1cc([N+](=O)[O-])cc([N+](=O)[O-])c1 (stereo not given)
The growth inhibition of the first is lower: -16.9% for the first, 28.8% for the second.

First: CCCCCCC(O)CCCCCC
Second: CCCCCCCCCCCCOc1ccc(C(C)(C)C)cc1
The growth inhibition of the first is higher: 26.4% for the first, -22.1% for the second.

Compared with `CCOC(=O)OCCOCCOC(=O)OCC`, `CCOC(=O)C1CCCCC1C(=O)OCC` (stereo not given) is higher in growth inhibition: -30.8% for the first, -7.3% for the second.

Going from `NNC(=O)CSCC(=O)NN` to `COC(=O)C(=[N+]=[N-])C(=O)c1ccccc1[N+](=O)[O-]`, the growth inhibition rises from -3.25% to 15.8%.

First: CC(=O)Cc1ccc2[nH]c(C)cc(=O)c2c1
Second: CCN(CC)CCOc1ccc(Cc2nc3c([nH]2)c(=O)n(C)c(=O)n3C)cc1
The growth inhibition of the first is lower: -0.2% for the first, 14.2% for the second.

First: O=[N+]([O-])c1cc(S(=O)(=O)O)cc(S(=O)(=O)O)c1O
Second: Nc1cc([N+](=O)[O-])ccc1N1C(=O)CCCC1=O
The growth inhibition of the first is higher: 13.2% for the first, -10.1% for the second.

Going from `Nc1nc2c(ncn2C2OC(CO)C3OP(=O)(O)OC32)c(=O)[nH]1` (stereo not given) to `O=C(NCc1cccs1)OC1CC2CCC1C2` (stereo not given), the growth inhibition rises from -19.4% to 10.8%.

Going from `COC1CCC(/C(C#N)=C/C2CCC(N(C)C)CC2)CC1` (stereo not given) to `CN1CCC2(CC1)C(=NC1CCCCC1)NC(=O)N2c1ccccc1`, the growth inhibition falls from 20.9% to -5.45%.

Compared with `COc1ccc(C(Cl)=C(c2ccc(OCCN(C)C)cc2)c2ccc(OCCN(C)C)cc2)cc1`, `CC(C)(C)NC(=O)Oc1ccc2ccccc2c1` is lower in growth inhibition: 40.1% for the first, -6% for the second.

First: CC(C)(C)NC(NC(C)(C)C)=C(/C=C(/Cl)[N+](=O)[O-])[N+](=O)[O-]
Second: O=C(NCc1ccc([N+](=O)[O-])cc1)c1ccccc1
The growth inhibition of the first is higher: 0.45% for the first, -6.4% for the second.

Going from `CSc1ccc(NC(=O)Nc2ccccc2C(F)(F)F)cc1` to `CNc1nc(=S)nc(-c2ccccc2)s1`, the growth inhibition falls from 18.4% to 11.3%.

Assay: NCI Yeast Anticancer Drug Screen. Data for the cln2 rad14 strain (AID 165);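 note: 0% = growth equal to vehicle treated cultures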
Details: S. cerevisiae cln2 rad14 strain, at 50.0 µM, hits give high values
Outline: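 cln2 rad14 yeast strain; compound exposure; growth inhibition read vs vehicle controls.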

Compared with `C=CCCCCCCCCC(=O)OC1CCCCC1`, `O=C(O)CCSCCCCCCCCCCCCSCCC(=O)O` is higher in growth inhibition: -23.1% for the first, 18.8% for the second.

Going from `O=C(O)C(Cc1ccccc1)c1ccccc1` (stereo not given) to `[O-]/[N+](=C\c1ccccc1)[C@H](COCc1ccccc1)c1ccccc1`, the growth inhibition rises from -21.4% to -13.5%.

Going from `COc1cc(CC2c3cc(OC)c(OC)cc3CC[N+]2(C)C)c(Oc2cc(CC3c4cc(OC)c(OC)cc4CC[N+]3(C)C)ccc2OC)cc1OC` (stereo not given) to `COC(=O)c1cc(C)ccc1/C=C1\Cc2c(C)cc(C)cc2C1=O`, the growth inhibition falls from -4.45% to -30.6%.

Going from `COC(C)C(NC=O)C(=O)O` (stereo not given) to `CC(C)(C)OC(=O)CC1(C)NC(C(=O)O)C(C)(C)S1` (stereo not given), the growth inhibition falls from 8.65% to -9.75%.

Compared with `O=C1c2ccccc2C(=Cc2cccnc2)c2ccccc21`, `O=C1OC([C@H](O)c2cccnc2)c2ccccc21` (stereo not given in full) is lower in growth inhibition: 20.2% for the first, -22.9% for the second.

First: CC1(C)OCCS1
Second: CC1(C)CC(O)=CC(=O)N1
The growth inhibition of the first is higher: 18.6% for the first, 11.7% for the second.

First: CC(=O)Oc1nnc(-c2ccccc2)c(-c2ccccc2)n1
Second: CCCCCCCCN(CCCCCCCC)CC(O)c1cc(-c2ccccc2)nc2c(-c3ccccc3)cccc12 (stereo not given)
The growth inhibition of the first is lower: 13.8% for the first, 51.1% for the second.

First: Clc1ccc(C2=NCCO2)cc1
Second: CN(C)c1nc2ccccc2[nH]1
The growth inhibition of the first is lower: -11.8% for the first, -1.35% for the second.

First: O=C1CC2(CCC(O)(c3ccc(Cl)cc3)C(C(=O)c3ccc(Cl)cc3)C2)C(=O)c2ccccc2N1 (stereo not given)
Second: O=C(ON=C1c2ccccc2C(Br)C(Br)c2ccccc21)c1cc([N+](=O)[O-])cc([N+](=O)[O-])c1 (stereo not given)
The growth inhibition of the first is lower: -23.5% for the first, -0.6% for the second.

First: CCCCCCC(O)CCCCCC
Second: CCCCCCCCCCCCOc1ccc(C(C)(C)C)cc1
The growth inhibition of the first is lower: -24.6% for the first, 7.85% for the second.

Compared with `CCOC(=O)OCCOCCOC(=O)OCC`, `CCOC(=O)C1CCCCC1C(=O)OCC` (stereo not given) is lower in growth inhibition: 19.2% for the first, -3.55% for the second.

Compared with `NNC(=O)CSCC(=O)NN`, `COC(=O)C(=[N+]=[N-])C(=O)c1ccccc1[N+](=O)[O-]` is higher in growth inhibition: -9.75% for the first, 18.5% for the second.

Compared with `CC(=O)Cc1ccc2[nH]c(C)cc(=O)c2c1`, `CCN(CC)CCOc1ccc(Cc2nc3c([nH]2)c(=O)n(C)c(=O)n3C)cc1` is higher in growth inhibition: -34.4% for the first, 34.5% for the second.

Compared with `O=[N+]([O-])c1cc(S(=O)(=O)O)cc(S(=O)(=O)O)c1O`, `Nc1cc([N+](=O)[O-])ccc1N1C(=O)CCCC1=O` is lower in growth inhibition: 19.6% for the first, -5.8% for the second.

First: Nc1nc2c(ncn2C2OC(CO)C3OP(=O)(O)OC32)c(=O)[nH]1 (stereo not given)
Second: CCCCCCC(=O)c1ccc2ccccc2c1O
The growth inhibition of the first is lower: -29.4% for the first, -23.9% for the second.

Going from `COC1CCC(/C(C#N)=C/C2CCC(N(C)C)CC2)CC1` (stereo not given) to `O=C(NCc1cccs1)OC1CC2CCC1C2` (stereo not given), the growth inhibition falls from 10.6% to -14.8%.

Going from `COc1ccc(C(Cl)=C(c2ccc(OCCN(C)C)cc2)c2ccc(OCCN(C)C)cc2)cc1` to `CC(C)(C)NC(=O)Oc1ccc2ccccc2c1`, the growth inhibition falls from 28.8% to -84.9%.

First: CN1CCC2(CC1)C(=NC1CCCCC1)NC(=O)N2c1ccccc1
Second: CNc1nc(=S)nc(-c2ccccc2)s1
The growth inhibition of the first is higher: 1.1% for the first, -8.45% for the second.

Going from `CC(C)(C)NC(NC(C)(C)C)=C(/C=C(/Cl)[N+](=O)[O-])[N+](=O)[O-]` to `O=C(NCc1ccc([N+](=O)[O-])cc1)c1ccccc1`, the growth inhibition rises from -10.9% to 10.1%.

`CSc1ccc(NC(=O)Nc2ccccc2C(F)(F)F)cc1` showed a growth inhibition of -9.85%.

In the case of `CCCCCC(=O)N1SC(NC(=O)OC)=Nc2ccccc21`, the growth inhibition is reported as 84.3% (active).
